MRP-1 activ = H69AR viability gain despite doxorubicin, primary screen, MRP-1 activator project, H69AR cells, CellTiter-Glo; viability increase, % at 10 µM; viability rescue; 0.61% of 140,000 active; AID 799, 2007;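 active = viability gain under doxorubicin at or above a set limit, the compound median plus 3 SD, cut at about 4.7% in these data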;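 note: MRP-1 overexpressing cells given doxorubicin 25 µM after compound pretreatment; 18-22 h compound pretreatment then 72 h with doxorubicin before readout; 0% = doxorubicin-only wells and 100% = vehicle-treated cells without doxorubicin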
MRP reversal = reversal of MRP1-mediated doxorubicin resistance, primary screen, H69AR cells, doxorubicin co-treatment | differential viability (reversal), % at 10 µM | 0.04% of 85,000 active | H69AR cells + 2 uM doxorubicin, CellTiter-Glo, 72 h;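 active = viability drop by adding the cancer drug above about 55%, with treated viability meeting a 40% cutoff, limit read from the data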;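 note: viability without doxorubicin minus viability with 2 µM doxorubicin for each compound; larger differential means the compound sensitizes cells more to doxorubicin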
CYP2C19 act = human CYP2C19 activators, primary screen, biochemical, luminescence; AID 1025, 2008; 96,000 tested, under 10 active; recombinant CYP2C19, luciferin-H EGE luminescence; active compounds read high; 0 = fully inhibited enzyme, 1 = untreated enzyme; activation factor at 5 µM; Cytochrome P450 2C19 (Homo sapiens), P33261;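 active = activation factor of at least 2 at 5 µM in the primary screen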;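 note: 0 = wells with 2.5 mM tranylcypromine and 1 = vehicle-only wells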
Target sequence (P33261 whole entry, looked up): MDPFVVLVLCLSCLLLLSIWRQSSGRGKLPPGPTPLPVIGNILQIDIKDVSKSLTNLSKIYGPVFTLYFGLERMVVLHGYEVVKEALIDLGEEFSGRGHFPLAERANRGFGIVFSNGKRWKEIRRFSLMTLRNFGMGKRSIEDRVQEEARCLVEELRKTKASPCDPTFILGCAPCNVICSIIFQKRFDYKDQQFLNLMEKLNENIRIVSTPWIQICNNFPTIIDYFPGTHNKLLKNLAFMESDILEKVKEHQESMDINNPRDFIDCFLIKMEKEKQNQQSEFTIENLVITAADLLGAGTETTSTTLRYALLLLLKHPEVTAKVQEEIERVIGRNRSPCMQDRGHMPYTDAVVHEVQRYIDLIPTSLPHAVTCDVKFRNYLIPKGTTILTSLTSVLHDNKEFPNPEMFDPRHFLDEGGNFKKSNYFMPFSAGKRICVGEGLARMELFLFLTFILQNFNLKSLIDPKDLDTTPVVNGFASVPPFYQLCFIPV
CYP2C19 inh = blockers of cytochrome P450 2C19 activity – biochemical, luminescence, ADME assay, primary screen | CYP2C19 Supersomes, luciferin-H EGE luminescence, 30 min | inhibition, % at 5 µM | 21% of 96,000 active | AID 778, 2007;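 active = CYP2C19 inhibition above a set limit at 5 µM in the primary screen, cut at about 50% in these data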;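 note: plate controls were negative control wells for no effect and 2.5 mM tranylcypromine positive control for full effect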
CYP2C9 act = human CYP2C9 activators, primary screen, biochemical, luminescence | 1.4% of 96,000 active | recombinant CYP2C9, luciferin-H conversion; active compounds read high; factor 1 = untreated enzyme, 0 = blocked | AID 1024, 2008 | activation factor at 5 µM | Cytochrome P450 2C9 (Homo sapiens), P11712;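 active = activation factor of 2 or more for CYP2C9 at a 5 µM dose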;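 note: 0 = sulfaphenazole-blocked wells and 1 = vehicle-only wells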
CYP2C9 inh = blockers of cytochrome P450 2C9 activity – biochemical, luminescence, ADME assay, primary screen; P11712; CYP2C9 Supersomes, luciferin-H conversion; inhibition, % at 5 µM; 20% of 96,000 active; AID 777, 2007;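 active = blocking of liver enzyme CYP2C9 beyond about 50% at 5 µM, limit read from the data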
Numbers without * were called inactive; · = no result given. Compounds with a hit are over-represented: about 21% of the library has one in this group of screens.

SMILES	MRP-1 activ	MRP reversal	CYP2C19 act	CYP2C19 inh	CYP2C9 act	CYP2C9 inh
Cc1ccc(-c2nnn(CC(=O)NCCC3=CCCCC3)n2)cc1	0.1	0.0	·	·	·	·
Cc1cc(C)n2cc(CSc3nnnn3-c3ccc(Cl)cc3)nc2n1	-4.5	11.7	1.1	-5.2	2.2*	-118.2
CCCCCCc1cc2cc(-c3nnc(-c4ccccc4O)o3)c(=O)oc2cc1O	-4.5	·	0.9	14.1	0.1	89.8*
COc1ccc(C2=NN(CN3C(=O)C(=O)c4ccccc43)C(c3ccc(OC)cc3)C2)cc1 (stereo not drawn)	-3.0	·	·	·	·	·
O=c1ccn(Cc2ccccc2)c(=O)n1Cc1ccccc1	1.3	7.5	0.2	78.4*	0.8	15.9
COc1ccc(OC)c(C2C(C(=O)Nc3cccnc3)=C(C)NC3=C2C(=O)CCC3)c1 (stereo not drawn)	-1.8	1.4	0.4	55.7*	0	98.2*
COc1ccc(CC(=O)NC2=NCCS2)cc1	-1.8	·	0.2	76.5*	1	0.4
CCOC(=O)C1=C(C)C(c2ccccc2)NC(=S)N1 (stereo not drawn)	-3.9	·	0.4	63.3*	0.8	23.9
COc1ccc(-c2c(C#N)c(N)nc3sc(C(=O)c4ccccc4)c(N)c23)cc1	11.5*	·	·	·	·	·
Cc1ccc(CSCC(=O)NCc2cccnc2)cc1	-0.7	·	·	·	·	·
COc1cccc(-c2nc(CS(=O)(=O)CC(=O)NCCCN3CCc4ccccc4C3)c(C)o2)c1	-3.0	7.3	0.9	10.5	0.8	15.5
O=S(=O)(NCCn1ccc2ccccc21)c1ccccc1	0.1	7.7	0	99.7*	0.3	70.4*
COc1ccc(NS(=O)(=O)c2cc(NC(=O)c3ccc(F)cc3)ccc2OC)cc1	-1.5	·	·	·	·	·
COc1cccc2sc(N(CCCN(C)C)C(=O)c3sc4ccccc4c3Cl)nc12	0.0	·	·	·	·	·
COc1cc(OC)c(NC(=O)CCc2nc(-c3ccc(C)cc3)no2)cc1Cl	-1.6	4.6	0.5	48.1	0.2	78.3*
Cc1ccc(NC(=O)COC(=O)c2sccc2C)cc1S(=O)(=O)N1CCOCC1	0.4	·	·	·	·	·
CCSc1nc2c(c(=O)[nH]1)C(c1ccncc1)C(C(=O)OC(C)C)=C(C)N2 (stereo not drawn)	-4.1	·	0.1	89.8*	0.4	56.6*
O=C(CSC1=N/C(=C/c2ccc(Cl)c(Cl)c2)C(=O)N1c1ccccc1F)NC1CC1	-4.8	·	·	·	·	·
Cc1ccc(S(=O)(=O)Nc2ccc3c(c2)c2c(n3S(=O)(=O)c3ccc(C)cc3)CCCC2=O)cc1	-4.0	·	·	·	·	·
CN1C(=O)C2(NCCc3c2[nH]c2ccccc32)c2ccccc21 (stereo not drawn)	-1.3	20.4	0.2	81.3*	0.9	14.6
Cc1cc(NC(=O)CCC(=O)N(c2cccnc2)C(C(=O)NC2CCCC2)c2ccccc2F)no1 (stereo not drawn)	-0.1	5.2	·	·	·	·
O=S(=O)(c1ccccc1)c1nc(-c2ccccc2Cl)oc1NCCN1CCOCC1	-0.5	2.8	0.6	36.4	0.2	77.0*
C=CCNC(=O)c1ccccc1NC(=O)c1ccc(Cl)c(S(=O)(=O)Nc2ccccc2)c1	-3.5	·	0.4	61.5*	0.4	62.0*
Cc1ccc(-c2nn(C)c(=O)c3ccccc23)cc1CNC(=O)c1ccco1	-4.8	1.0	0.9	14.9	0.7	31.7
COc1ccc(CCN(C(=O)c2cccc(F)c2)C2CC(=O)N(c3ccccc3)C2=O)cc1 (stereo not drawn)	0.1	·	·	·	·	·
SMILES	MRP-1 activ	MRP reversal	CYP2C19 act	CYP2C19 inh	CYP2C9 act	CYP2C9 inh
COC(=O)C1C(=O)C2=C(CC1C)NC(C)=C(C(=O)OCCOc1ccccc1)C2c1ccc(C)o1 (stereo not drawn)	-2.0	-4.8	·	·	·	·
COC(=O)c1ccc(CSc2nc3c(cnn3-c3ccc(F)cc3)c(=O)[nH]2)o1	-1.7	-2.9	·	·	·	·
CCOc1ccccc1NC=C1C(=O)OC2(CCCCC2)OC1=O	-2.6	17.1	0.9	13.3	2.6*	-163.1
CCc1nnc(NC(=O)CSc2nnc(COc3ccccc3)n2-c2ccc(C)cc2)s1	-2.6	9.0	1	-0.4	1	3.5
CC1CCN(C(=O)CSc2nc3c(cnn3-c3ccc(Cl)cc3)c(=O)[nH]2)CC1	-3.2	-7.3	0.9	5.0	0.5	54.6*
O=C(OC1CCOC1=O)c1cc(-c2ccc(Cl)cc2)nc2ccccc12 (stereo not drawn)	1.1	-1.3	1	2.3	1	1.2
CCOC(=O)N1CCN(C(=O)c2cc3sccc3n2C)CC1	-0.8	·	0.1	86.5*	1.2	-17.0
Cc1nn(CC(=O)Nc2ccc(C(=O)N(C)C)cc2)c(=O)c2ccccc12	-0.8	0.9	1.2	-24.9	1.1	-14.9
c1ccc(-c2noc(-c3cccc4ccccc34)n2)nc1	-4.4	-5.9	0.4	64.2*	1	1.0
Cc1occc1-c1nnc(SCC(=O)Nc2ccc(F)cc2)n1Cc1ccccc1	-1.5	-11.5	0.7	26.5	0.3	72.0*
CSc1nc(N2CCCC2)c2c(c1C#N)CC(C)(C)OC2	-2.5	0.0	0.8	19.4	0.7	28.7
N#Cc1ccc(-c2nnnn2-c2ccc3c(c2)OCO3)cc1	0.6	12.0	0.4	60.6*	0.7	26.8
COc1cc(OC)cc(C(=O)N2CCN(c3ncccn3)CC2)c1	-1.0	-7.8	0.6	44.0	0.7	31.4
Cc1ccc2nc3c(cc(C(=O)NCC4CCCO4)n3C)c(=O)n2c1 (stereo not drawn)	1.9	·	·	·	·	·
Cn1c(CNc2ccccc2)nc2ccccc21	-4.7	·	0.5	52.4*	0.7	33.7
O=C(CN1CCN(C(=O)c2ccco2)CC1)Nc1ccc2c(c1)OCCO2	-3.5	19.5	1	4.3	0.8	16.5
O=C(NCc1ccccc1)c1cccc(NS(=O)(=O)c2cccc3cccnc23)c1	-2.5	·	·	·	·	·
CN(/C=C/C(=O)C(F)(F)C(F)(F)F)Cc1ccccc1	-1.0	·	0.4	61.7*	0.9	9.8
CNc1nc(Cl)nc(NC(C)(C)C)n1	-2.4	·	0.9	13.6	2.7*	-172.8
COc1ccc2[nH]c(C(=O)O)c(NS(=O)(=O)c3ccc(OC)c(OC)c3)c2c1	-2.1	-23.6	0.6	35.9	0.2	75.9*
c1ccc2[nH]c(N3CCOCC3)nc2c1	1.4	-3.9	1.2	-15.5	1.2	-24.2
O=C(CCN1CCc2ccccc21)c1ccc2c(c1)OCCO2	-4.8	0.8	0.2	84.0*	0.9	7.9
CCOC(=O)N1CCC(NC(=O)c2ccc(CS(=O)(=O)c3c(Cl)cccc3Cl)o2)CC1	-3.7	3.2	1.1	-6.8	0.3	66.2*
COc1ccc(Cl)cc1N(CC(=O)Nc1ccccc1SC)S(C)(=O)=O	-2.0	7.0	0.1	92.2*	0.1	85.7*
COCCCNC(=O)c1cn(Cc2c(F)cccc2Cl)nn1	-1.0	·	0.9	13.6	0.8	16.6
COc1cccc(Nc2ncnc3ccccc23)c1	-3.0	-5.8	0.6	41.8	0.5	49.6
Cc1ccccc1NC(=O)CCC(=O)OCC(=O)c1ccc(-c2ccccc2)cc1	1.7	·	1.1	-5.6	1	3.4

Screening data deposited in PubChem by several laboratories.
